# Hit rate of the full screen: of about 94,000 compounds, about 4,000 (4.3%) were called active. A call without a number means that no potency is given here. Another 29% or so got no clear call; they are omitted. The call rests on the fitted dose curve; in most records, active means well fitted inhibition curve with a large enough effect; inconclusive means small, poorly fitted or top-dose-only effect; inactive means no such curve, though single readings can be large or run the other way. For the sample, actives were picked, then their nearest neighbours and some compounds at random.
# Assay: Cytotoxic Profiling in NIH 3T3 Cell Line of Diverse Libraries Using Quantitative High-Throughput Screening; further: nearly all actives have a fitted effect of over 55% in size
# Conditions: NIH 3T3 viability, CellTiter-Glo ATP luminescence, 48-72 h; series mostly up to 96.7 µM
# Excerpt: Cell-based phenotypic screening is a commonly used approach to discover biological pathways, novel drug targets, chemical probes and high-quality hit-to-lead molecules. Many hits identified from high-throughput screening campaign are ruled out through a series of follow-up potency, selectivity/specificity, and cytotoxicity assays. Prioritization of molecules with little or no cytotoxicity for a more in-depth downstream evaluation influence the future direction of projects, so cytotoxicity profiling of the screening libraries at early stage is essential for increasing the likelihood of candidate success. In this study, we analyzed results from a cell-based cytotoxicity screening campaign, comprising nearly 10,000 compounds in NCATS annotated libraries, and over 100,000 compounds in a diversity library, evaluated in four normal cell lines (HEK 293, NIH 3T3, CRL-7250 and HaCat) and a cancer cell line (KB 3-1, a HeLa subline) with overall screening outcomes, hit rates, pan-activity and selectivity. For the annotated library, we also examined the primary targets and mechanistic pathways regularly associated with cell death. To our knowledge, this is the first study to use high-throughput screening to profile large libraries for cytotoxicity assessment in both normal and cancer cell lines. In summary, the results generated here constitutes a valuable resource for the scientific community and provides insight on identifying cytotoxic compounds with particular mechanisms of action, and prioritizing compounds with suitable cytotoxicity profile for further evaluation.
# NIH 3T3 cells were seeded into white 1536-well plates using a Multidrop Combi peristaltic dispenser (ThermoFisher, Waltham, MA) at a density of 400 cells/well in 5 uL of medium respectively. A pintool (Kalypsys) was used to transfer 23 nL of compound solution to the 1536-well assay plates. After 48 or 72 hr incubation at 37 degree Celsius, 5% CO2 and 95% humidity, 2.5 uL of CellTiter-Glo (Promega) was dispensed into each well using a dispenser (Aspect Automation, St. Paul, MN) with solenoid valves (Lee Valves, Westbrook CT). Plates were left at room temperature for 10 min before imaging the ATP-coupled luminescence using a ViewLux microplate imager (PerkinElmer, Waltham, MA).
# Potency means the concentration at half of the fitted maximal effect.
row,Compound,Potency
1,CC(C)(C)CC(=O)NC1CCN(c2cnn(CC3CC3)c(=O)c2)CC1,inactive
2,COc1ccccc1C(=O)N1CCCN(CCc2ccccc2)c2ccccc21,31.6 µM (active)
3,CC(=O)N1CCN(C(=O)C[C@@H]2c3nc(NC(=O)c4cccs4)sc3C[C@@H]3[C@](C)(CO)[C@H](O)CC[C@]32C)CC1,inactive
4,O=C(C1CC1)N1CCn2c(nn(-c3ccc(F)cc3)c2=O)C1,inactive
5,COc1cc(SC)ccc1C(=O)N[C@@H]1C=C(C(=O)N[C@@H](Cc2cccs2)C(N)=O)C[C@@H](O)[C@@H]1O,inactive
6,O=C(NC1CCN(c2cc(-c3ccc(Cl)cc3)[nH]n2)C1)c1c[nH]c2ccccc12 (stereo unspecified),39.8 µM (active)
7,Cn1nc2n(c1=O)CCN(S(=O)(=O)c1ccc(C#N)cc1)CC2,inactive
8,Cn1cnnc1CC1CCCN(C(=O)c2ccsc2)C1 (stereo unspecified),inactive
9,O=C1CCCCC(CNC(=O)c2cc(F)ccc2F)N1 (stereo unspecified),inactive
10,O=C(O)CCn1ncc2cc(OC3CCN(C(=O)C4CCCC4)CC3)ccc21,44.7 µM (active)
11,Cc1noc2c(N3CCC(c4ccccc4)CC3)cc(-c3cccnc3)nc12,inactive
12,O=C(c1cc2ccccc2o1)N1CCC2(CNS(=O)(=O)c3cnccc3O2)C1 (stereo unspecified),inactive
13,Cc1ccc(OCc2nc(C3CCN(C(=O)c4noc(C)c4CN4CCCCC4)CC3)no2)cc1,31.6 µM (active)
14,CC(=O)NC1(C)CCN(Cc2cccc(-c3ccc(C(=O)c4ccccc4)cc3)c2)C1 (stereo unspecified),35.5 µM (active)
15,O=C(c1nc2sccn2c1CN1CCCC(CO)C1)N1CCCCC1 (stereo unspecified),inactive
16,COC(=O)c1ccc(CN2C(=O)[C@@H]3C[C@@H](O)CN3C3(CN(Cc4cccc(F)c4)C3)C2=O)cc1,inactive
17,CCc1cccc(NC(=O)CN2C(=O)NC(c3ccc(Cl)cc3)C3=C2COC3=O)c1 (stereo unspecified),25.1 µM (active)
18,CCOc1ccc2c(n1)CCN(C(=O)Nc1ccc(OC)cc1C)C2,inactive
19,COc1ccc(-c2cc(N3CCN(C(=O)c4ccncc4)CC3)n[nH]2)cc1,inactive
20,Cc1ccc(-c2cc(N3CCC(CNC(=O)c4ccc(N(C)C)cc4)CC3)n[nH]2)cc1,inactive
21,O=C(c1ccc2cc[nH]c2c1)N1CCCN(c2cc(-c3ccc(Cl)cc3)[nH]n2)CC1,39.8 µM (active)

row,Compound,Potency
1,CC1(C)[C@H](Cc2cc(CN3CCCCC3)on2)C[C@@H]1NS(C)(=O)=O,inactive
2,COc1cccc(-c2cc(C(=O)Nc3cccc(Cl)c3)c3cnn(C)c3n2)c1,inactive
3,Cc1noc(C)c1-c1cc2cc(CNC3CCOCC3)oc2c(NC2CCN(C)CC2)n1,39.8 µM (active)
4,O=C(Cc1ccc(F)cc1)NC1CCN(c2cc(-c3ccc(Cl)cc3)[nH]n2)CC1,inactive
5,COc1ccccc1C(=O)N1CCC2(CC1)C(=NC1CCCCC1)NC(=O)N2c1cccnc1,inactive
6,COCCN1CCC(N2CCN(S(=O)(=O)c3ccccc3)CC2)C1=O (stereo unspecified),inactive
7,O=C(Cn1nc2c(cc1=O)CCCC2)NCc1cccc(F)c1,inactive
8,CNC(=O)[C@@H]1CN(C(=O)c2cccc(OC)c2)C[C@H]1COC,inactive
9,CC(C)NC(=O)C1(CCO)CC12CCOCC2 (stereo unspecified),inactive
10,COCCc1noc(C2Cc3ccccc3N2C(=O)NCc2ccco2)n1 (stereo unspecified),inactive
11,CCN(CC)C(=O)[C@@H](C)C1CC[C@@]2(C)Cc3sc(N)nc3[C@@H](C)[C@@H]2[C@H]1O (stereo partly specified),inactive
12,CCc1nc2nccc(-c3ccco3)n2n1,inactive
13,COc1cccc(CCC(=O)N2CCCC2c2nc(C3CCOCC3)no2)c1 (stereo unspecified),inactive
14,COc1ccccc1CNC(=O)c1nn(CC2CC2)c2c1CNCC2,inactive
15,COc1ccc(-c2[nH]ncc2CN2CCCC(C(=O)NCc3ccccc3)CCNC(=O)CC2)cc1 (stereo unspecified),inactive
16,O=C(NCC(F)F)[C@@H]1CCCN1c1nccc(Nc2ccccc2Cl)n1,inactive
17,C[C@@H]1CN(C(=O)CNS(=O)(=O)c2cccs2)C[C@@]1(O)C1CC1,inactive
18,CCn1ccc(C(=O)NC2CCCN(c3cc(-c4ccc(F)cc4)[nH]n3)C2)n1 (stereo unspecified),inactive
19,CCNc1cc(N2CCC(CCC(=O)Nc3ccc(C)cc3C)CC2)ncn1,inactive
20,Cc1nc(-c2ccccc2OC2CN(C(=O)c3ccnn3C)C2)no1,inactive
21,O=C(Nc1ccccc1)N1CCC(C(=O)N2CCC(N3CCOCC3=O)CC2)CC1,inactive

row,Compound,Potency
1,CC(CO)Nc1ncnc2c1CN(C1CCCNCC1)C(=O)CN2C (stereo unspecified),inactive
2,CC(C)(C)c1coc([C@@H]2COCCN2C2CCC2)n1,inactive
3,CN1C(=O)CCC2(CNC(=O)c3ccoc3)CCCC=C12 (stereo unspecified),inactive
4,CCCNC(=O)N1CCC(Cn2c(C)cnc2-c2cccnc2)CC1,inactive
5,O=[S+]([O-])(c1ccccc1)N1CCCC2(CC(c3ccccn3)=NO2)C1 (stereo unspecified),inactive
6,Cn1c(=O)n([C@H]2CCCN(C(=O)C3CC=CC3)C2)c2ncccc21,inactive
7,Cc1cc(Cl)ccc1-c1ccc(CN)cc1,31.6 µM (active)
8,CCCCOC(=O)N1CC(=O)N(Cc2ccco2)CC(O)C1 (stereo unspecified),inactive
9,CCn1c(=O)c2ccnn2c2ccc(C(=O)NCc3ccc(N4CCOCC4)cc3)cc21,inactive
10,O=C(Nc1cccc(Cl)c1)[C@@H]1C[C@@H](c2ccc(F)cc2)N([S+](=O)([O-])c2cccnc2)C1,35.5 µM (active)
11,C=CCN(C)C(=O)[C@@H](C)C1CC[C@@]2(C)Cc3sc(Nc4c(Cl)cccc4Cl)nc3[C@@H](C)[C@@H]2[C@H]1O (stereo partly specified),44.7 µM (active)
12,COCCNC(=O)[C@@H]1C[C@H](Oc2cccnc2)CN1C(=O)c1nccn1C,inactive
13,COCc1cc(C[C@@H]2CC[C@H](O)[C@@H](CN(C)C)O2)no1,inactive
14,COc1ccc(CNC(=O)[C@@H]2Cc3cn(Cc4ccncc4)c4cccc(c34)[C@H](CC(C)C)N2)cc1,79.4 µM (active)
15,O=C1NC2(Cc3ccccc31)CN([S+](=O)([O-])c1cccc(C(F)(F)F)c1)C2,inactive
16,O=C(Cc1cccc(F)c1)Nc1cnc(-c2cccnc2)nc1,inactive
17,CC(=O)N1CCN(c2cc(-c3noc([C@@H]4CCCN4C4CCC4)n3)ccn2)CC1,inactive
18,O=C(Nc1cc(F)ccc1F)N1CCC(Oc2ncccc2C(=O)N2CCCCC2)C1 (stereo unspecified),inactive
19,O=C(O)[C@]12CCCN(Cc3ncc[nH]3)[C@@H]1CCN(Cc1ccncc1)C2,inactive
